Some test systems named below: HT29 colon; SNB-75 CNS; SNB-19 CNS; U251 CNS; PC-3 prostate; SK-MEL-5 melanoma; UACC-62 melanoma; LOX IMVI melanoma; SK-MEL-28 melanoma; SK-MEL-2 melanoma; EKVX NSCLC; SN12C renal; UO-31 renal; TK-10 renal; ACHN renal; CAKI-1 renal; A498 renal; CCRF-CEM leukemia; MOLT-4 leukemia.
Experiment in all cases: NCI-60 one-dose screen, 48 h (100 = growth as untreated, 0 = no growth, -100 = all killed)
Common to all, as to details: 10 µM unless noted

Values joined by “and” are separate entries in the source; they are usually repeats but may differ in a detail not shown here. Equal values may be shown once. This is part of a sample that, as a whole, favours compounds with a hit. Of some 83,000 tested, about 20% had one in any assay.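 Plates (96-well) were seeded with cells, treated with compound at one concentration, and incubated for 48 hours before percent growth was determined.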 Active and inactive are the calls of the source. How the source made its calls: active means growth percent below 10; inactive means the rest.

Consider `Cc1cc2nc3ccc(=[N+](C)C)cc-3sc2cc1N`, for which the growth in the assay with HT29 colon is 3.91% (active) and 19.4% (inactive); with SNB-75 CNS, 88.2% (inactive) and 22.1% (inactive); with SNB-19 CNS it was -17.2% (active) and -4.45% (active); in the assay with U251 CNS, 1.01% (active) and -31% (active); in the assay on PC-3 prostate it was -1.87% (active) and -5.43% (active); in the assay with SK-MEL-5 melanoma, -92.2% (active) and -90.1% (active). Moreover, the growth with UACC-62 melanoma is -31.9% (active) and 23.3% (inactive); with LOX IMVI melanoma it was -19.1% (active) and -29.2% (active); in the assay with SK-MEL-28 melanoma it was -9.76% (active) and 20.1% (inactive); with SK-MEL-2 melanoma, -33.5% (active) and 20.3% (inactive); in the assay on EKVX NSCLC, 38.7% (inactive) and 24.3% (inactive); with SN12C renal, -65.9% (active) and -66.4% (active). For the same molecule, the growth in the assay on UO-31 renal was 8.95% (active) and 36.6% (inactive); in the assay on TK-10 renal, -12.3% (active) and 14.7% (inactive); with ACHN renal, -73.1% (active) and 9.45% (active); with CAKI-1 renal it was 12% (inactive) and 27.6% (inactive); with A498 renal it was 74.9% (inactive) and 65.4% (inactive); in the assay on CCRF-CEM leukemia, -7.13% (active) and -12.1% (active). For the same molecule, the growth in the assay with MOLT-4 leukemia is -10.7% (active) and -19.8% (active).
As to `COC(=O)c1nc(N)nc(C(=O)OC)c1C(=O)c1ccc(F)cc1`, the growth in the assay with HT29 colon was 115% (inactive); with SNB-75 CNS, 99.1% (inactive); with SNB-19 CNS, 103% (inactive); in the assay with U251 CNS it was 102% (inactive); in the assay with PC-3 prostate, 104% (inactive); with SK-MEL-5 melanoma, 103% (inactive). Further, the growth in the assay with UACC-62 melanoma is 105% (inactive); in the assay with LOX IMVI melanoma, 98.6% (inactive); in the assay with SK-MEL-28 melanoma, 115% (inactive); with SK-MEL-2 melanoma it was 105% (inactive); in the assay on EKVX NSCLC, 104% (inactive); in the assay on SN12C renal it was 103% (inactive). In addition, the growth with UO-31 renal was 92.4% (inactive); in the assay with TK-10 renal it was 109% (inactive); in the assay with CAKI-1 renal it was 96.1% (inactive); in the assay with A498 renal, 120% (inactive); in the assay on CCRF-CEM leukemia it was 106% (inactive); with MOLT-4 leukemia, 156% (inactive).
With `CCCCC/C(C)=N\NC(N)=S`, the growth in the assay with HT29 colon was 55.3% (inactive); in the assay on SNB-75 CNS it was 86.6% (inactive); in the assay on SNB-19 CNS, 105% (inactive); in the assay with U251 CNS, 80.2% (inactive); with PC-3 prostate, 89.4% (inactive); with SK-MEL-5 melanoma, 90% (inactive). The growth with UACC-62 melanoma was 96.2% (inactive); in the assay with LOX IMVI melanoma, 95.6% (inactive); with SK-MEL-28 melanoma, 94.2% (inactive); in the assay on SK-MEL-2 melanoma, 103% (inactive); in the assay on EKVX NSCLC, 55.4% (inactive); in the assay on SN12C renal it was 84.4% (inactive). Also, the growth was 61.8% (inactive) in the assay with UO-31 renal; 100% (inactive) in the assay on TK-10 renal; 92.6% (inactive) with ACHN renal; 95.2% (inactive) in the assay on CAKI-1 renal; 84.7% (inactive) in the assay with A498 renal; 41.1% (inactive) in the assay on CCRF-CEM leukemia. Also, the growth in the assay with MOLT-4 leukemia is 57.2% (inactive).
Take `COc1cc([C@@H]2c3cc4c(cc3[C@H](O)[C@H]3COC(=O)[C@@H]23)OCO4)cc(OC)c1OC`: the growth in the assay with HT29 colon is 2.22% (active) and -8.13% (active); in the assay with SNB-75 CNS, 19.4% (inactive) and 12.9% (inactive); in the assay on SNB-19 CNS, 27.3% (inactive) and 12.9% (inactive); in the assay with U251 CNS it was 16.4% (inactive) and 26.2% (inactive); with PC-3 prostate it was 26.9% (inactive) and 6.21% (active); in the assay with SK-MEL-5 melanoma, -27.1% (active) and -44% (active). Moreover, the growth in the assay with UACC-62 melanoma is 19.9% (inactive) and 68.1% (inactive); in the assay on LOX IMVI melanoma, 23.3% (inactive) and 15.6% (inactive); in the assay with SK-MEL-28 melanoma, 28.4% (inactive) and -24% (active); in the assay with SK-MEL-2 melanoma, -23.7% (active); in the assay on EKVX NSCLC, 28.6% (inactive) and 35.4% (inactive); with SN12C renal, 20.6% (inactive) and 33% (inactive). In addition, the growth was 23.3% (inactive) and 36.9% (inactive) in the assay with UO-31 renal; 21.1% (inactive) and 69.2% (inactive) in the assay with TK-10 renal; 25.2% (inactive) and 31.8% (inactive) in the assay with ACHN renal; 22.9% (inactive) and 8.72% (active) with CAKI-1 renal; -5.77% (active) and -29.6% (active) with A498 renal; 17.4% (inactive) and 0.767% (active) in the assay with CCRF-CEM leukemia. The growth with MOLT-4 leukemia was 13.5% (inactive) and 4.58% (active).
In the case of `O=[N+]([O-])c1cccc(N=Cc2ccccc2)c1`, the growth with HT29 colon was 101% (inactive); with SNB-75 CNS, 96.7% (inactive); in the assay with SNB-19 CNS it was 118% (inactive); in the assay on PC-3 prostate, 90.6% (inactive); in the assay with SK-MEL-5 melanoma, 104% (inactive); in the assay with UACC-62 melanoma, 103% (inactive). Also, the growth in the assay on LOX IMVI melanoma is 102% (inactive); in the assay with SK-MEL-28 melanoma, 122% (inactive); in the assay on SK-MEL-2 melanoma, 104% (inactive); in the assay with EKVX NSCLC, 102% (inactive); in the assay with SN12C renal it was 104% (inactive); in the assay with UO-31 renal it was 90.8% (inactive). The growth with TK-10 renal is 94.2% (inactive); with ACHN renal, 102% (inactive); with CAKI-1 renal it was 88.1% (inactive); in the assay on A498 renal, 110% (inactive); with CCRF-CEM leukemia, 95.7% (inactive); with MOLT-4 leukemia, 87.4% (inactive).
As to `COC(=O)c1nc(N)nc(C(=O)OC)c1C(=O)c1cccc2ccccc12`, the growth is 104% (inactive) with HT29 colon; 104% (inactive) in the assay on SNB-75 CNS; 103% (inactive) in the assay on SNB-19 CNS; 97% (inactive) in the assay with PC-3 prostate; 98.9% (inactive) in the assay on SK-MEL-5 melanoma; 97.2% (inactive) in the assay on UACC-62 melanoma. Further, the growth is 95.3% (inactive) in the assay with LOX IMVI melanoma; 106% (inactive) with SK-MEL-28 melanoma; 106% (inactive) in the assay on SK-MEL-2 melanoma; 99.5% (inactive) with SN12C renal; 89.7% (inactive) with UO-31 renal; 97.5% (inactive) with TK-10 renal. The growth with ACHN renal is 106% (inactive); in the assay on CAKI-1 renal, 96.3% (inactive); in the assay with A498 renal, 105% (inactive); with CCRF-CEM leukemia it was 101% (inactive); in the assay on MOLT-4 leukemia it was 112% (inactive).

Source of the values: PubChem BioAssay (NCI).
